# PubChem BioAssay AID686979 (National Center for Advancing Translational Sciences (NCATS), 2013)
# The whole screen tested about 420,000 compounds, of which about 50,000 (12%) were called active. Entries that show only a call come without a potency. Roughly 26% stayed inconclusive and do not appear here. Calls follow the shape of the dose curve; as a rule, active = well fitted inhibition curve with a large enough effect; inconclusive = small, poorly fitted or top-dose-only effect; inactive = flat fitted curve, though single readings scatter. The full list was thinned out, with actives kept by preference.
# Assay: qHTS for Inhibitors of human tyrosyl-DNA phosphodiesterase 1 (TDP1): qHTS in cells in presence of CPT; also: nearly all actives have a fitted effect of over 55% in size
# Details: chicken DT40 Tdp1-/-;hTDP1 cells + 20 nM CPT, ATP luminescence, 48 h; series mostly up to 46.2 µM
# In short: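 Cell growth measured by CellTiter-Glo luminescence after a minimum 48 h, 37 C compound exposure with 20 nM CPT in Tdp1-knockout DT40 cells stably expressing hTDP1, seeded 400/well; qHTS titration format.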
# Potency is read from the fitted curve at half-maximal effect.
SMILES,"activity change, negative = growth inhibition",Potency
COCC(=O)Nc1cc(C(=O)N2CCCC(c3ccccc3)CC2)c2c(c1)nc(-c1ccncc1)n2C (stereo not drawn),6.88% [at 9.04 µM] (inactive),–
CCOC(=O)N1CCN(C(=O)c2ccc(S(=O)(=O)c3ccc(C)cc3)c(NC(C)=O)c2)CC1,–,inactive
CNC(=O)C1CN(C(=O)c2cccc(S(=O)(=O)N3CCc4ccccc43)c2)c2ccccc2O1 (stereo not drawn),–,7.31 µM (active)
CNC[C@H](CC1CCCCC1)NC[C@H](NCCC1CCCC1)[C@H](C)O,–,16.4 µM (active)
CCOC(=O)NN1C(=O)c2ccccc2NC1c1cccc(O)c1 (stereo not drawn),–,inactive
COC(=O)CC1=NN(c2ccccc2)C(=O)C1,–,inactive
O=C(COC(=O)Cc1ccccc1F)NNC(=O)c1ccc(Cl)cc1,–,inactive
O=c1c2ccccc2ncn1CCc1ccncc1,–,inactive
CC(C)CCC(=O)Nc1cc(S(=O)(=O)N2CCOCC2)ccc1N1CCCC1,–,inactive
Cc1csc(NC(=O)CSc2nc(=O)cc(N)n2-c2ccc(F)cc2)n1,–,inactive
O=C(c1cc(COc2ccc(F)cc2F)on1)N1CCOCC1,–,inactive
CC(=O)OC[C@H]1O[C@@H](O[C@H]2[C@H](O)[C@@H](OC(=O)c3ccccc3C(=O)O)[C@H](O)O[C@@H]2COC(C)=O)[C@H](O)[C@@H](OC(=O)c2ccccc2C(=O)O)[C@@H]1O,–,inactive
CCNC(=O)C1(C)CCCN(C(=O)c2ccc3ccccc3n2)C1 (stereo not drawn),–,inactive
CCCN(CCC)CC(O)COc1ccccc1C(=O)Nc1ccccc1 (stereo not drawn),–,inactive
CC1(C)S[C@@H]2[C@H](NC(=O)COc3ccccc3)C(=O)N2C1C(=O)OCc1ccccc1 (stereo partly drawn),–,inactive
CCc1ccc(C(=O)C(C)OC(=O)CN2C(=O)NC3(CCCC3)C2=O)cc1 (stereo not drawn),–,inactive
CCCCCC1CC(COc2ccccc2)OC1=O (stereo not drawn),–,inactive
CN1C(=O)[C@H]2[C@@H](/C=C/c3ccccc3)N3C(=O)CN(Cc4ccc(-c5ccccc5)cc4)C(=O)[C@@]3(C)[C@H]2C1=O,–,25.9 µM (active)
Cc1ccccc1/C=C\c1nc(O)c([N+](=O)[O-])c(=O)[nH]1,–,inactive
Cc1ccccc1N1C(=O)C2ON(c3ccccc3)C(c3ccncc3)C2C1=O (stereo not drawn),–,inactive
O=C(NCc1cccnc1)Nc1ccccc1F,–,inactive
Cc1ccc(NC(=O)COC(=O)C2C3CC4OC(=O)C2C4C3)cc1Cl (stereo not drawn),–,inactive
CCc1ccc(-c2cc3c(=O)n(CC(=O)NCCCN4CCN(Cc5ccccc5)CC4)nc(C)n3n2)cc1,–,20.6 µM (active)
Clc1nc(NC2CCCC2)nc(N2CCOCC2)n1,–,inactive
CC(=O)c1cccc(NC(=O)c2nc(-c3ccccc3)n(-c3cccc(C)c3)n2)c1,–,16.4 µM (active)
COc1ccc(S(=O)(=O)N2CCN(c3ccc(F)cc3)CC2)cc1-c1noc(C)n1,–,inactive
COc1ccc2ncc3c(-c4ccc(C)c(C)c4)nn(CC(=O)NC4CCCC4)c3c2c1,–,5.17 µM (active)
Cc1ccccc1CSc1nc(-c2ccccc2)nc2c1Cc1c(CO)cnc(C)c1O2,–,inactive
